HT1080 IDH1KD tx = kills HT-1080 cells with IDH1 knockdown; Potency, µM (series often up to 46.1 µM), for inactives: at the highest dose activity, negative = toxicity, most hits filed as cytotoxic; hit rate 2% among 360,000; AID 686971; HT-1080 IDH1 knockdown viability, ATP luminescence, 48 h;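 also: potency is read from the fitted curve at half-maximal effect; 0% = DMSO wells and -100% = cell-free medium wells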
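Using the IDH1-knockdown HT-1080 line run in the same batch and compound series as the NT line, viability after 48 h at 37 °C was determined by CellTiter-Glo luminescence and expressed as % activity.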
HT1080NT lethal = kills 2HG-producing HT-1080-NT fibrosarcoma cells. HT-1080-NT fibrosarcoma viability, CellTiter-Glo ATP luminescence, 48 h. Potency, µM (top dose mostly 46.1 µM), without a hit: top-dose activity, negative = less viability, most hits filed as cytotoxic. hit rate 1.6% among 360,000. AID 686970;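 also: NT is the 2HG producing partner of a matched IDH1 knockdown line; potency is read from the fitted curve at half-maximal effect; 0% = DMSO-treated cells and -100% = media-only wells without cells; nearly all actives have a fitted effect of over 55% in size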
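Viability by CellTiter-Glo luminescence after 48 h compound exposure at 37C of HT-1080-NT cells (750/well, RPMI, 5% FBS). % activity scaled between DMSO wells and medium-only wells, then curve-fitted and categorized by curve class.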
DT40 TDP1 CPT = growth inhibition of DT40 Tdp1-/-;hTDP1 cells with camptothecin (screen for TDP1 inhibitors) | hit rate 12% among 420,000 | Potency, µM (titrated, usually from 46.2 µM), for inactives: top-dose activity change, negative = growth inhibition, usual class: inhibitors | AID 686979 | chicken DT40 Tdp1-/-;hTDP1 cells + 20 nM CPT, ATP luminescence, 48 h; also: potency is read from the fitted curve at half-maximal effect; nearly all actives have a fitted effect of over 55% in size
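Chicken DT40 Tdp1-/- cells complemented with human TDP1, 400 cells/well, exposed to compounds plus 20 nM camptothecin for at least 48 h at 37 C; viability read as ATP content by CellTiter-Glo luminescence.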
TDP1 cell noCPT = qHTS for Inhibitors of human tyrosyl-DNA phosphodiesterase 1 (TDP1): qHTS in cells in absence of CPT; DT40 Tdp1-/- hTDP1 cells, no CPT, ATP luminescence, 48 h; Potency, µM (top dose mostly 46.2 µM), for the others: top-dose activity change, negative = growth inhibition, hits mostly inhibitors; hit rate 15% among 420,000; AID 686978, 2013; also: potency is read from the fitted curve at half-maximal effect; nearly all actives have a fitted effect of over 55% in size
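Compound effects on proliferation are scored in DT40 Tdp1-/-;hTDP1 cells in the absence of CPT. ATP levels (CellTiter-Glo luminescence) are recorded after a ≥48 hr, 37 °C incubation.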
ELG1 repair inh = blocks ELG1-dependent DNA repair in HEK293T cells | HEK293T ELG1-luciferase reporter, luminescence, 16 h; DNA damage induced by 5-fluorouridine | Potency, µM (highest dose often 46.1 µM), for the others: top-dose activity change, negative = inhibition, usual class: inhibitors | hit rate 2.3% among 330,000; also: potency is read from the fitted curve at half-maximal effect; nearly all actives have a fitted effect of over 55% in size
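Cells (2,000 per well) received 5-fluorouridine plus test compound or DMSO and were incubated 16 hr at 37 °C, 5% CO2. Luciferase activity was read by luminescence 30 min after ONE-Glo addition; signal suppression marked inhibition of damage-induced ELG1 function.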
IL1B secr inh = inflammasome signaling inhibition, IL-1 beta readout. THP-1 LPS/ATP IL-1B secretion, AlphaLISA, 16 h; stronger effect = lower value. activity change, % at 57.5 µM. hit rate 4.7% among 360,000. AID 743279; in the data active = activity change below about -50%; inconclusive = mostly about -30% to -49%
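Secreted IL-1B measured by AlphaLISA bead assay after 16 h compound exposure of THP-1 cells; compounds (final up to 57.5 uM) added 1 h before LPS (250 ng/mL) and ATP (1.25 mM) stimulation; lower signal means less secretion.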
* = called active by the depositor; ? = inconclusive; . = not tested or not shown; [ ] = dose if it differs, or a comment. A selection: hits, their analogues and other compounds. The true share with any hit is near 19%. Unless noted, calls follow the shape of the dose curve; as a rule, active = well fitted curve in the direction sought with a large enough effect; inconclusive = small, poorly fitted or top-dose-only effect, or another doubt; inactive = no such curve, though single readings can be large; an effect the other way counts as inactive or inconclusive. Unless noted, % is scaled to controls: 0 for no effect and ±100 for the full control effect.

SMILES	HT1080 IDH1KD tx	HT1080NT lethal	DT40 TDP1 CPT	TDP1 cell noCPT	ELG1 repair inh	IL1B secr inh
CCOc1ccc(C(=O)NC(C(=O)N2CCC2)C(C)C)cc1 (stereo not drawn)	-4%	-6%	-22%	-29%	8%	24
CN1CCCC1=Nc1ccccc1	0%	5%	-6%	-3%	.	20
C/C(=N\NC(=S)Nc1ccc(F)cc1)c1ccc2c(c1)OCCO2	?	?	0.92µM*	0.92µM*	9%	-58*
O=c1[nH]c(C2CCCN(S(=O)(=O)c3ccccc3)C2)nc2c1nnn2Cc1ccccc1Br (stereo not drawn)	-7%	-2%	?	?	?	-9
CCc1ccc(NC(=O)CSc2ccnc(=O)[nH]2)cc1	.	.	5%	-19%	.	.
COc1ccc(S(=O)(=O)NNC(N)=S)cc1	8%	15%	-2%	-15%	11%	6
Cn1nnnc1Sc1ncnc2scc(-c3ccc([N+](=O)[O-])cc3)c12	.	.	.	.	7.3µM*	.
CCOC(=O)N1CCC(N2Cc3cccc(C(=O)Nc4ccc(OCC)cc4)c3C2=O)CC1	13%	3%	?	?	?	-15
CC(C)N(C(=O)COC(=O)Cn1cnc2ccccc21)c1ccccc1	15%	17%	-19%	-14%	4%	7
Cc1[nH]n(-c2nc(-c3cccc([N+](=O)[O-])c3)cs2)c(=O)c1C	8%	1%	?	21µM*	?	4
CN(C)C(CNc1ncnc2ccccc12)c1c(F)cccc1Cl (stereo not drawn)	0%	-8%	-17%	?	0%	18
CC(=O)Nc1cc(-c2cccc(NS(C)(=O)=O)c2)cn2c(-c3cccc(C(F)(F)F)c3)cnc12	?	?	18µM*	18µM*	.	0
COc1ccc(CN2C(=NC(=O)COc3ccccc3)SC3CS(=O)(=O)CC32)cc1 (stereo not drawn)	-11%	-17%	-7%	-26%	?	-2
CCCCCCCCN1C(=O)[C@H](CC(=O)NCC2CCCCC2)C[C@@]2(C(=O)OCC)CCCC=C12	-14%	2%	21µM*	18µM*	.	-51*
Cc1ccc(/C(=N\O)c2oc3c(C)c4oc(=O)cc(C)c4cc3c2C)cc1	23µM*	?	18µM*	16µM*	21µM*	-29
COc1ccc(C(CNC(=O)c2oc3ccc(F)cc3c2C)N2CCCCC2)cc1 (stereo not drawn)	-28%	-11%	?	?	-11%	?
O=C(NCc1cccc(F)c1)c1ccc2nc(N3CCCCC3)sc2c1	.	.	?	-29%	.	.
CN=c1scc(-c2ccc(OC)cc2)n1/N=C(\C)c1cccnc1	?	?	?	18µM*	18µM*	-27
COc1ccc(S(=O)(=O)NNC(=O)c2cc3c4ccccc4n(C)c3s2)cc1	?	-23%	2.9µM*	4.1µM*	0%	41
O=c1cc(-c2ccc(O)cc2)oc2c1ccc1ccccc12	0%	1%	-23%	-18%	?	-59*
COc1ccc(/C=C/C(=O)N(C)CC(=O)Nc2cccc(F)c2)cc1S(=O)(=O)N1CCCCC1	?	-28%	18µM*	16µM*	?	4
Cc1nc(NC(=O)C23CC4CC(CC(C4)C2)C3)sc1Cc1ccc2c(c1)OCO2	-12%	-1%	?	21µM*	-2%	57
COc1cc(CN2CCCCCC2)cc([N+](=O)[O-])c1O	2%	0%	-1%	15%	-16%	-5
COc1cccc(CNc2nc(NCC3CC3)nc3ccsc23)c1	.	.	16µM*	2.1µM*	.	-72*
CCOC(=O)C1CCCN(C(=O)CCc2nc3sc4c(c3c(=O)[nH]2)CCCC4)C1 (stereo not drawn)	-1%	-1%	?	-6%	0%	0
SMILES	HT1080 IDH1KD tx	HT1080NT lethal	DT40 TDP1 CPT	TDP1 cell noCPT	ELG1 repair inh	IL1B secr inh
CCN(CC)CCNC(=O)c1ccc(NC(=O)/C=C/c2ccc3ccccc3n2)cc1	-25%	-11%	?	?	2%	.
COc1ccc(-c2csc(NC(=O)COC(=O)C3=COCCO3)n2)cc1	-2%	-1%	3%	-16%	?	-19
C[C@H]1CN([C@@H](C)CO)C(=O)CCCn2nncc2CO[C@@H]1CN(C)S(=O)(=O)c1ccc(-n2cccn2)cc1	5%	6%	4%	-1%	.	16
Cc1[nH]nc(N=CC2=C(O)CC(C)(C)CC2=O)c1-c1ccccc1	1%	5%	?	16µM*	13%	-1
COc1ccc(N2CCN(C(c3cccs3)C(C)NC(=O)C(=O)N3CCCC3)CC2)cc1 (stereo not drawn)	5%	24%	16µM*	?	-4%	26
NC(=O)c1ccsc1NC(=O)c1ccc(N2CCCC2=O)cc1	-19%	-23%	?	?	?	-56*
Cc1ccc(Cl)cc1N1CCN(C(=O)CCCn2c(=O)c3cccn3c3cccnc32)CC1	-2%	-1%	?	29µM*	?	-9
Cc1ccc(S(=O)(=O)N2CCN=C2SCc2ccc(Cl)c(Cl)c2)cc1	0%	2%	-5%	-29%	1%	46
CC(C(=O)NCc1ccccc1)N(Cc1ccccc1Cl)C(=O)c1snc(C(N)=O)c1N (stereo not drawn)	0%	-13%	?	-17%	-5%	-75*
Cc1ccc(C(=O)N(Cc2ccc(N(C)C)cc2)Cc2ccco2)cc1	.	.	?	21µM*	.	.
O=S(=O)(NCCCCCCc1ccccc1)c1cccc2c(Cl)cccc12	.	.	21µM*	?	.	.
COc1cccc(C(=O)NNc2c3ccccc3nc3ccccc23)c1	-24%	-29%	?	12µM*	?	-4
O=C(Nc1ccccc1C(=O)N1CCCC1)c1ccc(Cl)c([N+](=O)[O-])c1	-5%	-15%	-22%	?	19%	?
c1cncc(CNc2ncncc2-c2ccc3c(c2)OCO3)c1	.	.	6.5µM*	10µM*	.	.
COc1ccc2c(c1)OC[C@H]1[C@H]2N2C(=O)c3cc(C)ccc3NC(=O)[C@@]2(C)[C@H]1c1ccccc1	-17%	?	16µM*	?	-3%	?
OCC1=CC[N+]2(Cc3ccccc3)CCC(O)[C@@H]12 (stereo partly drawn)	.	.	7%[9.04 µM]	-6%[9.04 µM]	.	.
